Source: PubChem BioAssay
Calls of active or inactive are those of the source. Unless noted, how the calls were made is not given here.

Legend:
[1] = test system: Wnt5a (protein binding on small-molecule microarray); assay: small molecules binding Wnt5a protein – biophysical, small-molecule microarray, 635/667 nm fluorescence, primary screen (AID 1142); conditions: 635 nm fluorescence, higher = more signal;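 further: fluorescence read at 667 nm with signal to noise per printed feature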
[2] = ATP-based viability of Huh7 replicon cells – cell-based, CellTiter-Glo luminescence, basal, 48 h, cytotoxicity control for HCV replication inhibitor project, primary screen (AID 1143); conditions: higher = more signal, called active from +8 up or from −8 down;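 further: Huh7 hepatoma cells carrying a hepatitis C replication reporter with no stimulus; test concentration not given here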
[3] = Pseudomonas biofilm growth suppression – PAO1 strain, BacTiter-Glo luminescence, LB-PBS, primary screen (AID 1144); conditions: P. aeruginosa PAO1 biofilm, 12 h, higher = more signal
[4] = basal CRE-LacZ reporter activity in PC12 – cell-based, unstimulated, primary screen (AID 1145); conditions: no forskolin, luminescence, 4.5 h, higher = more signal, called active from +8 up or from −8 down
[5] = forskolin-driven CRE-LacZ activity in PC12 – cell-based, CRE-LacZ reporter, forskolin-stimulated, primary screen (AID 1146); conditions: luminescence, 4.5 h, higher = more signal, called active from +8 up or from −8 down;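 further: PC12 cells with 6xCRE LacZ reporter stimulated by forskolin 10 µM; beta-galactosidase reporter signal reflecting CREB driven transcription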
[6] = biological target: Streptavidin (Streptomyces avidinii) (UniProt P22629); assay: compounds binding control protein streptavidin – biophysical, small-molecule microarray, 635/667 nm fluorescence, artefact control for SMM compound annotation, primary screen (AID 1147); conditions: higher = more signal;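 further: signal reflects streptavidin binding to arrayed compounds as a control protein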
Streptavidin (Streptomyces avidinii), sequence (P22629 whole entry, looked up): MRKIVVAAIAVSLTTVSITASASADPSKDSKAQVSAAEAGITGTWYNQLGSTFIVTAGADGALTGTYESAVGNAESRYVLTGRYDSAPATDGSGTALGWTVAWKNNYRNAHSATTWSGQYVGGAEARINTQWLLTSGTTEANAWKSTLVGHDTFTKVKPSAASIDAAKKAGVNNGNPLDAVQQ

[7] = probe aInhba binding on compound microarray – biochemical, small-molecule microarray, 635/667 nm fluorescence, primary screen (AID 1148); conditions: higher = more signal;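 further: score merges 667nm spot fluorescence with signal-to-noise for antibody binding to printed compounds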
Torsin-1A (Homo sapiens) [8] = biological target: Torsin-1A (Homo sapiens) (UniProt O14656); assay: TOR1A wild-type binding on microarray – cell lysate, small-molecule microarray, lysate, 635/667 nm, primary screen (AID 1149); conditions: COS7 hTOR1A-WT lysate, 635 nm fluorescence, higher = more signal
Torsin-1A (Homo sapiens), sequence (O14656 whole entry, looked up): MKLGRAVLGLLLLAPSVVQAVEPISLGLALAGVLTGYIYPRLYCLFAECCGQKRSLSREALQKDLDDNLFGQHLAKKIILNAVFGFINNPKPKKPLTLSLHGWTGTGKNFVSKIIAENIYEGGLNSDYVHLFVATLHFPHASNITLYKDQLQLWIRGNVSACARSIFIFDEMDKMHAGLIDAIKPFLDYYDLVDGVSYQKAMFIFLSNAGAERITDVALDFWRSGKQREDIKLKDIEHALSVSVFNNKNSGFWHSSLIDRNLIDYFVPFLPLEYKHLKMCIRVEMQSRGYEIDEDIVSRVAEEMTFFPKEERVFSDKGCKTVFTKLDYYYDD

Torsin-1A (Homo sapiens) [9] = biological target: Torsin-1A (Homo sapiens) (UniProt O14656); assay: torsin A mutant lysate binding on microarrays – cell lysate, small-molecule microarray, COS7 lysate, 635/667 nm fluorescence, primary screen (AID 1150); conditions: COS7 hTOR1A mutant lysate, 635 nm fluorescence, higher = more signal;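 further: score pools 667 nm emission and signal to noise measuring lysate protein binding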
[10] = test system: Sonic hedgehog protein (Shh); assay: Sonic hedgehog microarray binding compounds – biochemical, small-molecule microarray, 635/667 nm fluorescence, primary screen (AID 1151); conditions: 635 nm fluorescence, higher = more signal;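 further: Shh protein binding to compounds spotted on small-molecule microarray slides; score combines spot fluorescence intensity with signal-to-noise across triplicate slides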
[11] = optical density shifts of acrAB sulA E. coli – strain DRC41, OD650, 48 h, E. coli filamentation inducer project, primary screen (AID 1152); conditions: higher = more signal, called active from +8 up or from −8 down;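 further: E. coli MC1000 strain DRC41 lacking acrAB efflux pump and sulA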
[12] = probe aLefty1 binding on compound microarray – biochemical, small-molecule microarray, 635/667 nm fluorescence, primary screen (AID 1153); conditions: higher = more signal;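 further: score merges spot fluorescence with signal-to-noise ratio from the scanned slide images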
[13] = plasmodial surface anion channel blockers, osmotic lysis – cell-based, P. falciparum Indochina, OD700, 1 h, primary screen (AID 1154); conditions: P. falciparum Indochina infected RBC osmotic lysis, higher = more signal, called active from +8 up or from −8 down
[14] = plasmodial surface anion channel blockers, osmotic lysis – cell-based, P. falciparum Indochina, OD700, 2 h, primary screen (AID 1155);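 further: lysis reports solute entry through the parasite surface anion channel PSAC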; conditions: P. falciparum Indochina infected erythrocytes, higher = more signal, called active from +8 up or from −8 down
[15] = changes in parasitized red cell lysis, either direction – P. falciparum Indochina, OD700, 3 h, PSAC antagonist project, primary screen (AID 1156); conditions: P. falciparum-infected erythrocytes, osmotic lysis, higher = more signal, called active from +8 up or from −8 down
[16] = plasmodial surface anion channel blockers, osmotic lysis – cell-based, P. falciparum Indochina, OD700, 18 h, primary screen (AID 1157); conditions: P. falciparum Indochina infected erythrocytes, osmotic lysis OD700, 18 h; higher = more signal, called active from +8 up or from −8 down
[17] = S6 kinase pathway phospho-S6 level changes – cell-based, A549, cytoblot, luminescence, serum-stimulated, primary screen (AID 1158); conditions: 5 h, higher = more signal;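 further: serum-stimulated A549 lung adenocarcinoma cells; signal is phosphorylated S6 detected by cytoblot immunostaining with HRP secondary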
[18] = biological target: NADPH oxidase 2 (Homo sapiens) (UniProt P04839); assay: compounds shifting NOX2 Amplex Red fluorescence – cell-based, HEK293-NOX2, PMA-stimulated, NOX inhibitor project, primary screen (AID 1159); conditions: 45 min, higher = more signal, called active from +8 up or from −8 down; further: test concentration not given here
NADPH oxidase 2 (Homo sapiens), sequence (P04839 whole entry, looked up): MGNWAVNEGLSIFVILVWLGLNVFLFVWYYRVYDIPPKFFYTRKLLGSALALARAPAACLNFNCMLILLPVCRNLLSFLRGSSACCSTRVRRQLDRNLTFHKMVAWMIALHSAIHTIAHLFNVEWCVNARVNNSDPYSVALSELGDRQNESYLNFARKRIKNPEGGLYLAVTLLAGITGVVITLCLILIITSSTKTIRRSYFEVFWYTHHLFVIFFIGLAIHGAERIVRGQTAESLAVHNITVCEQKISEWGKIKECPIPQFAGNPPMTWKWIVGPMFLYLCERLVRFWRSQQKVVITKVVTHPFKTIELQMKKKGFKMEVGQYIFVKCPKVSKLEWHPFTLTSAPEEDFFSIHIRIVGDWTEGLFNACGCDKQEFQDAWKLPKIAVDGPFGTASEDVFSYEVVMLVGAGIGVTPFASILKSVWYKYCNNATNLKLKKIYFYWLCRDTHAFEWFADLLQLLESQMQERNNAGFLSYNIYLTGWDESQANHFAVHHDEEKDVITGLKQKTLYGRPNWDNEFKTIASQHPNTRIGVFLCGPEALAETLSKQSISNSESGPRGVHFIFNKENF

[19] = biological target: NADPH oxidase 4 (Homo sapiens) (UniProt Q9NPH5); assay: compounds shifting NOX4 Amplex Red fluorescence – cell-based, HEK293-NOX4, tetracycline-induced, NOX inhibitor project, primary screen (AID 1160); conditions: HEK293-NOX4, Amplex Red H2O2 fluorescence, 45 min; higher = more signal, called active from +8 up or from −8 down
NADPH oxidase 4 (Homo sapiens), sequence (Q9NPH5 whole entry, looked up): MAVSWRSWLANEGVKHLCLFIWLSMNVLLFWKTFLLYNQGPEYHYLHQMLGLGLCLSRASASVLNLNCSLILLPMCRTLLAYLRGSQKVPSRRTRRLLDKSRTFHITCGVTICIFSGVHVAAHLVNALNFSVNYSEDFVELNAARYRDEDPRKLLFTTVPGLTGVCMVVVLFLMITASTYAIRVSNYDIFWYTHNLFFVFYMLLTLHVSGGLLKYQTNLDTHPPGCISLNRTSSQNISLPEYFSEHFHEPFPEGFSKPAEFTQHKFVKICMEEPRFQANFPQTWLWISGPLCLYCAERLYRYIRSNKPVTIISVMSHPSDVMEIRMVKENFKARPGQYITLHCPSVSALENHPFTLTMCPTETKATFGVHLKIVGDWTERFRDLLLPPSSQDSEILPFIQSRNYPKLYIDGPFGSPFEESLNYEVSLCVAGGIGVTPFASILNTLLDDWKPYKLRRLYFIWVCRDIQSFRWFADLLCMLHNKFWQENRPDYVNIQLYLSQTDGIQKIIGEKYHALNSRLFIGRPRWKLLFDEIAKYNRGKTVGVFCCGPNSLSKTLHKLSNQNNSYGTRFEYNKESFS

[20] = biological target: NADPH oxidase 5 (Homo sapiens) (UniProt Q96PH1); assay: compounds shifting NOX5 Amplex Red fluorescence – cell-based, HEK293-NOX5, NOX inhibitor project, primary screen (AID 1161); conditions: HEK293-NOX5, ionomycin, 45 min, higher = more signal
NADPH oxidase 5 (Homo sapiens), sequence (Q96PH1 whole entry, looked up): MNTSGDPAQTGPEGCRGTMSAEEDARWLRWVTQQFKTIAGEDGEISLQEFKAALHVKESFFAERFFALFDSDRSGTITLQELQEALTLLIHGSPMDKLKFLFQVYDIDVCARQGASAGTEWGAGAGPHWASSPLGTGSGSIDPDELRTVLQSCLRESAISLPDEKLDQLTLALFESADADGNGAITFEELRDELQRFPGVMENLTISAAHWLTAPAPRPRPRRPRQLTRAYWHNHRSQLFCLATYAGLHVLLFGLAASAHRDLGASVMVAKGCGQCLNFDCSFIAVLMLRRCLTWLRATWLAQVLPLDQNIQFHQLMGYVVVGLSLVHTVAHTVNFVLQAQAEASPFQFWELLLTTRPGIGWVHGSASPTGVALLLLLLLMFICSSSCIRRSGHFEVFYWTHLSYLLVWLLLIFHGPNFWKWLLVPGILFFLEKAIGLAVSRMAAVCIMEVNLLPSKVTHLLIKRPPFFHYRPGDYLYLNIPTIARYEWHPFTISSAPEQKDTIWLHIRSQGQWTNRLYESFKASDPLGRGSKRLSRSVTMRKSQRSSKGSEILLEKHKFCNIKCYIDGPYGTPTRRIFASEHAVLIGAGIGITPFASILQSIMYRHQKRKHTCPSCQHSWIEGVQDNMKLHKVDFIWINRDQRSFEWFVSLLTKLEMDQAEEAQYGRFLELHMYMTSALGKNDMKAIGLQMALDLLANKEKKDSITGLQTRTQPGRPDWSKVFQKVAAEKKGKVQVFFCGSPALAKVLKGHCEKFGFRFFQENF

Row | SMILES | composite z-score [1] | z-score [2] | z-score [3] | z-score [4] | z-score [5] | composite z-score [6] | composite z-score [7] | composite z-score (Torsin-1A (Homo sapiens) [8]) | composite z-score (Torsin-1A (Homo sapiens) [9]) | composite z-score [10] | z-score [11] | composite z-score [12] | z-score [13] | z-score [14] | z-score [15] | z-score [16] | z-score [17] | z-score [18] | z-score [19] | z-score [20]
1 | CC(C)=CCCC(C)=CCON=C1C[C@@H](O)[C@@H](O)[C@@H]2[C@@H]3C(=O)N([C@@H](C)c4ccccc4)C(=O)[C@@H]3CC[C@@H]12 | 0.143 | -1.19 (inactive) | 0.491 (inactive) | -0.834 (inactive) | -0.541 (inactive) | 0.242 | -0.121 | 0.337 | 1.09 | 0.672 | -0.0368 (inactive) | 0.0794 | 0.336 (inactive) | -0.168 (inactive) | -0.291 (inactive) | 0.183 (inactive) | -0.814 | 0.311 (inactive) | -0.0815 (inactive) | -0.919
2 | CO[C@@H](C1CCCCC1)[C@@H](C)[C@H](OCc1cccc(Br)c1)[C@@H](C)CO | -0.098 | -2.1 (inactive) | 0.115 (inactive) | 2.93 (inactive) | 0.432 (inactive) | -0.0731 | 0.0442 | -0.0604 | 0.467 | 0.458 | -0.409 (inactive) | -0.401 | 2.08 (inactive) | 1.29 (inactive) | -1.8 (inactive) | 0.957 (inactive) | -0.337 | -0.787 (inactive) | 0.0443 (inactive) | -2.45
3 | CC(=O)OC[C@H]1O[C@H](CC=NOCC[C@@H]2C=C[C@H](OC(C)=O)[C@@H](COC(C)=O)O2)C=C[C@@H]1OC(C)=O | 0.288 | 0.366 (inactive) | -0.358 (inactive) | 0.848 (inactive) | 1.4 (inactive) | 0.162 | -0.0471 | 1.06 | 1.05 | 0.654 | 0.645 (inactive) | 0.0483 | 0.421 (inactive) | 0.678 (inactive) | 0.286 (inactive) | 0.219 (inactive) | -0.696 | -0.175 (inactive) | 0.484 (inactive) | -0.705
4 | CC(C)CN1CCc2nc(-c3ccccc3)c3c(c2C1)CO[C@@H](C)C3 | 0.379 | -0.718 (inactive) | -0.876 (inactive) | 9.42 (active) | -1.44 (inactive) | 0.235 | 0.115 | 0.0937 | 0.571 | 0.421 | 0.696 (inactive) | 0.123 | 1.56 (inactive) | 0.711 (inactive) | 0.61 (inactive) | 0.615 (inactive) | 0.418 | 2.18 (inactive) | -2.08 (inactive) | 0.551
5 | COC(=O)[C@@H]1CC[C@H](C)[C@@H](c2ccc(Br)cc2)N1C[C@H](O)CN=[N+]=[N-] | -0.106 | -0.999 (inactive) | -1.5 (inactive) | -0.522 (inactive) | -0.369 (inactive) | 0.127 | -0.05 | 0.386 | 0.827 | 0.26 | -0.972 (inactive) | 0.181 | 1.04 (inactive) | 0.852 (inactive) | 0.48 (inactive) | 0.541 (inactive) | 0.928 | -0.855 (inactive) | -1.08 (inactive) | -0.0951
6 | COc1ccc(OC[C@@H]2CC3[C@@H](c4ccc(Br)cc4)[C@H](C)CC[C@H]3C(=O)O2)cc1 (stereo not given in full) | -0.223 | -0.513 (inactive) | -0.12 (inactive) | 1.9 (inactive) | -0.462 (inactive) | 0.0139 | -0.202 | 0.327 | 0.832 | 0.391 | -0.594 (inactive) | -0.106 | 4.49 (inactive) | 1.7 (inactive) | 0.85 (inactive) | 0.759 (inactive) | 0.338 | -0.803 (inactive) | -0.178 (inactive) | -0.351
7 | O=C1[C@H]2[C@H]3[C@H](O)[C@H](O)CC(=NO[C@@H]4O[C@H](CO)[C@@H](O)[C@H](O)[C@H]4O)[C@@H]3CC[C@H]2C(=O)N1C1CCCCC1 | 0.258 | 0.0805 (inactive) | 0.577 (inactive) | 0.342 (inactive) | 0.758 (inactive) | 0.247 | 0.0342 | 0.603 | 0.0159 | 0.635 | 0.381 (inactive) | -0.126 | 0.785 (inactive) | 0.636 (inactive) | 1.04 (inactive) | 0.228 (inactive) | 0.322 | -0.336 (inactive) | 0.607 (inactive) | 0.573
8 | CCOC(=O)CCN1C(=O)[C@H]2[C@@H]3C(=CC[C@H]2C1=O)C(=O)[C@H]1O[C@H]1[C@H]3O | -0.544 | -5.94 (inactive) | 0.737 (inactive) | 0.79 (inactive) | 28.7 (active) | -0.7 | -0.253 | -0.47 | 0.914 | -0.87 | 0.244 (inactive) | -0.284 | 3.05 (inactive) | 0.673 (inactive) | 0.587 (inactive) | 0.254 (inactive) | 0.642 | 0.955 (inactive) | 0.35 (inactive) | 0.38
9 | COc1ccc(O[C@H]2C=C[C@@H](c3ccccc3)O[C@@H]2CON=C2c3cc(OC)ccc3O[C@H](c3cccc(OC)c3)[C@H]2O)cc1 | 0.288 | -0.0115 (inactive) | -0.0389 (inactive) | 0.913 (inactive) | 0.411 (inactive) | 0.414 | -0.224 | 0.0513 | 0.37 | 0.105 | -1.41 (inactive) | -0.237 | 4.7 (inactive) | 1.12 (inactive) | -0.392 (inactive) | 0.442 (inactive) | -1.1 | -0.0682 (inactive) | 0.264 (inactive) | 0.562
